Holding throughout (experiment): NCI-60 one-dose screen, 48 h (100 = growth as untreated, 0 = no growth, -100 = all killed)
Holding throughout (conditions): 10 µM unless noted

Assay [1] deals with SR leukemia.
For assay [2], the system named is RPMI-8226 leukemia.
In assay [3] the test system is OVCAR-8 ovarian.
Assay [4] has as its system OVCAR-5 ovarian.
Assay [5] has as its system OVCAR-4 ovarian.
Assay [6] has as its system SK-OV-3 ovarian.
Assay [7] concerns IGROV1 ovarian.
Assay [8] relates to HS 578T breast.
Assay [9] has as its system NCI/ADR-RES ovarian.

The panel holds about 83,000 compounds, 20% with a hit somewhere; the sample as a whole holds those more often.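 Each cell line was grown in a 96-well plate and treated with one concentration of compound for 48 hours. Values below 10 were considered active.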 Unmarked numbers belong to inactive results. Active and inactive are the calls of the source.

Take `CNC(=O)c1cc(Oc2ccc3c(c2)sc2nc(-c4ccc(N(C)C)cc4)cn23)ccn1`: the growth was 13.2% in assay [1]; 6.21% (active) in assay [2]; 14% in [3]; 39.4% in assay [4]; 70.7% in assay [5]; 49.2% in assay [6]. Besides, the growth in [7] is 21.5%; in [8], 44.1%; in [9] it was 0.629% (active).
`Nn1c(=O)n(-c2cccc(C(F)(F)F)c2)c(=O)c2cc(-c3ccc(F)cc3F)ccc21`: the growth in assay [1] is 6.24% (active); in assay [2], -19.1% (active); in [3], 9.99% (active); in assay [4], 47.2%; in assay [5], 28.8%; in [6] it was -8.64% (active). Also, the results for the growth in [7], in assay [8] and in assay [9] were 20.9%, 0.556% (active) and 2.58% (active), respectively.
As to `O=C(COc1ccc(/C=C2\C(=O)Nc3ccc(F)cc32)cc1)Nc1ccccc1`, the growth in assay [1] was 86.1%; in assay [2] it was 103%; in [3], 98.7%; in assay [4], 95.8%; in assay [5] it was 100%; in [6] it was 96.9%. Further, the growth is 109% in assay [7], 105% in assay [8] and 101% in assay [9].
For `CC(C)(C)OC(=O)NCc1ccc(CNc2c([N+](=O)[O-])cnc3ccccc23)cc1`, the growth was 37.1% in assay [1]; 43.6% in [2]; 63.4% in [3]; 93.6% in [4]; 54.8% in assay [5]; 68% in assay [6]. For the same compound, the figures for the growth in assay [7], in [8] and in [9] were 76.5%, 76.9% and 38.2%, respectively.
Turning to `CCc1cc(OC(=O)N2CCN(CCC(C)(COC(C)(C)C)COC(C)(C)C)CC2)ccc1Nc1cc(-c2ccc(-n3cccn3)cc2)[nH]n1`, the growth in assay [1] is 37.9%; in assay [2] it was 60.5%; in assay [3], 84.3%; in assay [4], 89.1%; in assay [5], 60.8%; in assay [6] it was 105%. Besides, the growth is 67% in assay [7], 68.2% in assay [8] and 74.5% in assay [9].
Consider `O=C(CCCCCCN1CC(=O)N2[C@@H](c3cccs3)c3[nH]c4ccccc4c3C[C@H]2C1=O)NO`, for which the growth was 35.6% in assay [1]; 55% in [2]; 61.7% in [3]; 70.4% in [4]; 95.6% in assay [5]; 101% in assay [6]. Moreover, the figures for the growth in assay [7], in [8] and in [9] were 94.3%, 81.1% and 90.4%, respectively.
For the compound `Cc1cccc(N2CCN(C3=C(Cl)C(=O)c4ncccc4C3=O)CC2)c1`, the growth in assay [1] is 3.39% (active); in assay [2], 46.8%; in [3], 80.6%; in [4] it was 111%; in [5] it was 67%; in assay [6], 92.9%. For the same compound, the values for the growth in assay [7], in assay [8] and in [9] were 73.1%, 70.6% and 78.7%, respectively.
`COc1cc(/C=C2/C(=O)Nc3ccc(Cl)cc32)ccc1OCc1ccc(Cl)cc1`: the growth in assay [1] was 41.9%; in assay [2], 100%; in assay [3] it was 91.2%; in assay [4] it was 96.7%; in assay [5], 20.3%; in [6] it was 110%. The growth in [7] was 77.3%; in assay [8], 94.1%; in assay [9], 88.3%.
On to `CCCc1[nH]c(-c2cc(N)ccc2Cl)c2c1C(=O)CCCC2`, for which the growth was 85.8% in assay [1]; 89.7% in assay [2]; 96.4% in assay [3]; 94.7% in assay [4]; 95.9% in assay [5]; 103% in [6]. Also, the growth in assay [7] is 91.6%; in [8], 89.9%; in assay [9] it was 95.2%.
With `CN1CCN(Cc2ccc(NC(=O)c3cncc(C#Cc4cnc5ccc(OCC(F)F)nn45)c3)cc2C(F)(F)F)CC1`, the growth in assay [1] is -24.3% (active); in [2], -21.7% (active); in assay [3], -74.6% (active); in assay [4], -47.1% (active); in [5], -62.6% (active); in assay [6] it was -24.2% (active). Moreover, the growth in assay [7] was -53.8% (active); in assay [8], -34.1% (active); in assay [9] it was -28.1% (active).
Turning to `Cc1ccccc1N1CCN(C2=C(Cl)C(=O)c3ncccc3C2=O)CC1`, the growth in [1] is -24.1% (active); in assay [2], 11.5%; in assay [3], 70%; in [4] it was 98.4%; in [5], 59%; in assay [6], 95.8%. Also, the growth in assay [7] is 77.3%; in assay [8], 57.4%; in [9] it was 73.7%.
Regarding `COc1ccc(/C=N/NC(=O)c2c(N)nn(C)c2Nc2ccccc2)cc1Oc1ccccc1`, the growth in [1] was 87.8%; in assay [2], 82.1%; in [3], 87.7%; in assay [4], 92.4%; in [5] it was 92.2%; in assay [6], 112%. In addition, the growth in [7] was 93.5%; in [8] it was 93.6%; in assay [9] it was 92.6%.
For the compound `O=C1[C@@H]2Cc3c([nH]c4ccccc34)[C@H](c3ccc(Br)cc3)N2C(=O)CN1C1CCN(Cc2c(Cl)cccc2Cl)CC1`, the growth was 91.7% in assay [1]; 79.9% in assay [2]; 94.6% in assay [3]; 99.4% in assay [4]; 86.2% in assay [5]; 86.7% in assay [6]. Further, the growth in [7] is 84.7%; in assay [8], 90.1%; in assay [9] it was 90.9%.
On to `O=S1SC(c2ccccc2)=NN1c1cc(F)cc(F)c1` (stereo unspecified), for which the growth is 19.3% in assay [1]; 11.5% in assay [2]; 35.5% in [3]; 93.8% in [4]; 49.3% in assay [5]; 24.8% in assay [6]. The growth was 53.8% in assay [7], 61.9% in assay [8] and 53.4% in assay [9].

The record behind these values is PubChem BioAssay (NCI).
